# From PubChem BioAssay (EPA / NIEHS)
# The source made the active and inactive calls. How the source made its calls: active means hit-call score of the fitted dose curve at least 0.9, where 1 is the maximum; inactive means score below 0.9.
# Test system: not listed separately
# Test: CCTE_Mundy_HCI_Cortical_NOG_BPCount: CCTE's Neurite Outgrowth Assay in rat cortical cells for Branch Point Count, Mundy Lab (AID 2284237)
# Details: not given
# In short: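 Measured 50.33 h after dosing, this morphology endpoint uses rat primary cortical cultures labelled for betaIII-tubulin. Branch points are quantified by high-content imaging, with DMSO as negative control and baseline.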
row,Structure (SMILES),outcome
1,CC1(C)S[C@@H]2[C@H](NC(=O)COc3ccccc3)C(=O)N2[C@H]1C(=O)O,inactive
2,N[C@H]1C(O)O[C@H](CO)[C@H](O)[C@@H]1O (stereo not given in full),inactive
3,Nc1ncn([C@@H]2O[C@H](CO)[C@@H](O)[C@H]2O)c(=O)n1,inactive

# Read-out: Collagen I, COL1A1 (gene 1277)
# Test: BSK_MyoF_CollagenI: BioMAP Diversity Plus: MyoF Assay for Collagen I Biomarker Activity (AID 2284238)
# Details: primary human lung fibroblasts
# In short: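 Collagen I levels measured by ELISA on human lung fibroblast cultures 24 h post-dosing, with curve fitting in the positive direction relative to DMSO; SRB staining of parallel wells marked cytotoxicity.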
Structure (SMILES),AC50,outcome
CCCCC/C=C\C/C=C\CCCCCCCC(=O)OC,27.1 µM (active),
C=CCOc1c(Br)cc(Br)cc1Br,20 µM (active),
c1ccc2c(c1)ccc1ncccc12,,inactive
CCOc1nc(F)cc2nc(S(=O)(=O)Nc3c(Cl)cccc3C(=O)OC)nn12,,inactive
O=C(Cl)c1cc(C(=O)Cl)cc(C(=O)Cl)c1,30.7 µM (active),
C=CC=CC=CCCCCC,,inactive
O=Nc1ccc(O)cc1,,inactive
CCCCC(CC)COC(=O)c1ccccc1O (stereo not given),14.5 µM (active),
CCCCCCCCCCCCCCCC[N+](C)(C)CC,0.64 µM (active),
CC(C)C(=O)C(C)C,,inactive
CC(C)(c1cc(Br)c(OCCO)c(Br)c1)c1cc(Br)c(OCCO)c(Br)c1,6.65 µM (active),
CCCCCCCCc1ccc(Nc2ccc(CCCCCCCC)cc2)cc1,,inactive
CCCCNc1ccc(NCCCC)c2c1C(=O)c1ccccc1C2=O,,inactive
C=CC(=O)OCC(Br)CBr (stereo not given),20 µM (active),
COc1ccc2nc(N)sc2c1,,inactive
c1ccc(-c2ccccn2)nc1,,inactive
O=c1c2ccccc2oc2ccccc12,,inactive
CCO[Si](CCCN=C=O)(OCC)OCC,,inactive
N#[N+]c1ccc2c(S(=O)(=O)[O-])cccc2c1O,,inactive
CC1OC1C1CCC2(C)OC2C1 (stereo not given),,inactive
COCc1c(C(C)C)nc(C(C)C)c(/C=C/[C@@H](O)C[C@@H](O)CC(=O)O)c1-c1ccc(F)cc1,9.2 µM (active),
S=C(NC1CCCCC1)NC1CCCCC1,,inactive
C#CC1(O)CC[C@H]2[C@@H]3CCC4=CCCC[C@@H]4[C@H]3CC[C@@]21C (stereo not given in full),22.4 µM (active),
c1ccc2c(c1)ccc1cc3c(ccc4ccccc43)cc12,,inactive
C/C=C\C/C=C/CCCCCCCCOC(C)=O,,inactive
C=CCOCC(O)CCl (stereo not given),,inactive
O=C(Nc1ccccc1SSc1ccccc1NC(=O)c1ccccc1)c1ccccc1,,inactive

# Read-out: Collagen III, COL3A1 (gene 1281)
# Test: BSK_MyoF_CollagenIII: BioMAP Diversity Plus: MyoF Assay for Collagen III Biomarker Activity (AID 2284239)
# Details: primary human lung fibroblasts
# In short: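 Collagen III biomarker quantified by ELISA in human lung fibroblast cultures 24 h after dosing. Activity fitted in the positive direction against DMSO as baseline.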
Structure (SMILES),AC50,outcome
CCCCC/C=C\C/C=C\CCCCCCCC(=O)OC,20 µM (active),
C=CCOc1c(Br)cc(Br)cc1Br,26.2 µM (active),
c1ccc2c(c1)ccc1ncccc12,,inactive
CCOc1nc(F)cc2nc(S(=O)(=O)Nc3c(Cl)cccc3C(=O)OC)nn12,,inactive
O=C(Cl)c1cc(C(=O)Cl)cc(C(=O)Cl)c1,33.2 µM (active),
C=CC=CC=CCCCCC,,inactive
O=Nc1ccc(O)cc1,,inactive
CCCCC(CC)COC(=O)c1ccccc1O (stereo not given),,inactive
CCCCCCCCCCCCCCCC[N+](C)(C)CC,0.967 µM (active),
CC(C)C(=O)C(C)C,,inactive
CC(C)(c1cc(Br)c(OCCO)c(Br)c1)c1cc(Br)c(OCCO)c(Br)c1,7.69 µM (active),
CCCCCCCCc1ccc(Nc2ccc(CCCCCCCC)cc2)cc1,,inactive
CCCCNc1ccc(NCCCC)c2c1C(=O)c1ccccc1C2=O,,inactive
C=CC(=O)OCC(Br)CBr (stereo not given),32.7 µM (active),
COc1ccc2nc(N)sc2c1,,inactive
c1ccc(-c2ccccn2)nc1,,inactive
O=c1c2ccccc2oc2ccccc12,,inactive
CCO[Si](CCCN=C=O)(OCC)OCC,,inactive
N#[N+]c1ccc2c(S(=O)(=O)[O-])cccc2c1O,,inactive
CC1OC1C1CCC2(C)OC2C1 (stereo not given),,inactive
COCc1c(C(C)C)nc(C(C)C)c(/C=C/[C@@H](O)C[C@@H](O)CC(=O)O)c1-c1ccc(F)cc1,0.867 µM (active),
S=C(NC1CCCCC1)NC1CCCCC1,,inactive
C#CC1(O)CC[C@H]2[C@@H]3CCC4=CCCC[C@@H]4[C@H]3CC[C@@]21C (stereo not given in full),31.8 µM (active),
c1ccc2c(c1)ccc1cc3c(ccc4ccccc43)cc12,,inactive
C/C=C\C/C=C/CCCCCCCCOC(C)=O,,inactive
C=CCOCC(O)CCl (stereo not given),,inactive
O=C(Nc1ccccc1SSc1ccccc1NC(=O)c1ccccc1)c1ccccc1,,inactive

# Test system: not listed separately
# Test: CCTE_Mundy_HCI_hNP1_Casp3_7: CCTE's Caspase-Glo 3/7 Assay in human neuroprogenitor cells for Apoptosis, Mundy Lab (AID 2284240)
# Details: not given
# In short: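 Luminescent caspase-3/7 readout, 26.5 h post-dose, in human neural progenitor cells from WA09 embryonic stem cells. Cells grew 40–44 h at 37 °C, 5% CO2 before chemical addition. Activity analysed as signal increase over DMSO baseline.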
Structure (SMILES),outcome,AC50
CC1(C)S[C@@H]2[C@H](NC(=O)COc3ccccc3)C(=O)N2[C@H]1C(=O)O,inactive,
N[C@H]1C(O)O[C@H](CO)[C@H](O)[C@@H]1O (stereo not given in full),inactive,
Nc1ncn([C@@H]2O[C@H](CO)[C@@H](O)[C@H]2O)c(=O)n1,,5.45 µM (active)
